The nature of test [1]: Nuclear factor erythroid 2-related factor 2/antioxidant responsive element (Nrf2/ARE) small molecule agonists: qHTS cell viability counter screen in human keratinocytes (AID 1919968; active = well fitted curve in the direction sought with a large enough effect in the repeat runs; an effect the other way counts as inactive or inconclusive; also: nearly all actives have a fitted effect of over 55% in size). The method, boiled down: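 Cells of the KeratinoSens line were plated at 1,500 per well and left for 5 h before compound transfer from DMSO stocks. After a 23 h incubation (37 C, 5% CO2), CellTiter-Fluor was added. Signal was taken as fluorescence intensity 1 h later.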
(In general: qHTS replaces the single test concentration by a dilution series.)

Test [2] is described as follows: Nuclear factor erythroid 2-related factor 2/antioxidant responsive element (Nrf2/ARE) small molecule agonists: luciferase reporter gene qHTS assay in human keratinocytes (AID 1919969; also: nearly all actives have a fitted effect of over 35% in size; also: potency is read from the fitted curve at half-maximal effect). (In a reporter assay the amount or activity of a reporter protein is the signal.)
The target in test [3] is KiSS-1 receptor (Homo sapiens) (UniProt Q969F8). In words: Human kisspeptin (KISS1R) small molecule agonists, calcium flux assay in KISS1R-HEK293 cells (AID 1920064; active = well fitted curve in the direction sought with a large enough effect in the repeat runs; an effect the other way counts as inactive or inconclusive). The method, boiled down:
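Cell line: HEK293, stable human KISS1R. Dye loading 1 h at 37 C after 18 h culture. Read: kinetic fluorescence, 480/540 nm, 3 min at 1 s intervals.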
For orientation: Calcium flux is commonly read through the fluorescence of an indicator in the cells.

Test [4] is described as follows: p53 small molecule agonists, cell-based qHTS assay with human liver microsomes (AID 1963577). The method, boiled down: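 p53RE-bla reporter cells were pre-incubated 5 h at 37 C, then treated with compounds plus human liver microsomes (0.5 mg/mL final) and NADPH (0.5 mg/mL final) for 16 h at 37 C. Beta-lactamase activity was read by LiveBLAzer fluorescence after 2 h at room temperature.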

Test [5] is described as follows: p53 small molecule agonists, cell-based qHTS assay with rat liver microsomes (AID 1963578). The method in brief: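 p53RE-bla cells were exposed to compounds together with rat liver microsomes (0.5 mg/mL final) and NADPH (0.5 mg/mL final) for 16 h at 37 C, then read by LiveBLAzer beta-lactamase fluorescence after 2 h at room temperature.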
Test [6] can be described thus: p53 small molecule agonists, cell-based qHTS assay with rat liver microsomes: qHTS cell viability counter screen (AID 1963580). Also: nearly all actives have a fitted effect of over 45% in size. The method in brief:
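Luminescent ATP readout (CellTiter-Glo, 30 min at room temperature) reports viability of p53RE-bla HCT-116 cells after 16 h at 37 C with test compounds under metabolic activation by rat liver microsomes and NADPH at 0.5 mg/mL final each.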

The nature of test [7]: p53 small molecule agonists, cell-based qHTS assay (AID 1963582; active = well fitted activation curve with a large enough effect in the signal ratio in the repeat runs, not every such curve was filed as active; the % refers to the signal ratio). The method, boiled down:
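16 h compound exposure (37 C) of p53 response element–bla cells, preceded by 5 h recovery at 37 C/5% CO2; read-out via LiveBLAzer B/G FRET substrate, 2 h RT, fluorescence intensity.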

Test [8] has as its target 5-hydroxytryptamine receptor 2A (Homo sapiens) (UniProt P28223). In words: 5-hydroxytryptamine receptor 2A (HTR2A) small molecule antagonists, cell-based qHTS assay (AID 1963586). Also: nearly all actives have a fitted effect of over 45% in size. Also: potency is read from the fitted curve at half-maximal effect. The method in brief:
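CHO cells stably expressing human HTR2A were plated for 18 h at 37 C, then loaded with calcium dye for 1 h. Compounds were preincubated 5 min at room temperature before DOI (4 nM solution) was added. Kinetic fluorescence was read for 3 min.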

Test [9] shares this target. In words: 5-hydroxytryptamine receptor 2A (HTR2A) small molecule agonists, cell-based qHTS assay (AID 1963587). Also: nearly all actives have a fitted effect of over 30% in size. Also: potency is read from the fitted curve at half-maximal effect. The method, boiled down:
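HTR2A-CHO cells, plated 18 h at 37 C/5% CO2, dye-loaded 1 h at 37 C; compounds in DMSO added by pin tool (agonist mode). Intracellular calcium flux read as kinetic fluorescence on FDSS over 2 min at 1 s intervals.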

Test [10] addresses Muscarinic acetylcholine receptor M1 (Homo sapiens) (UniProt P11229). Nature of the test: Cholinergic receptor muscarinic 1 (CHRM1) small molecule antagonists, cell-based qHTS assay (AID 1963588). Also: nearly all actives have a fitted effect of over 40% in size. The method in brief:
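Compounds were tested at 15 concentrations in three independent runs. Dye-loaded CHRM1-CHO cells were exposed 5 min at room temperature before stimulation by acetylcholine added at 50nM. Intracellular calcium was read kinetically on FDSS for 3 min.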

Test [11] shares this target. Nature of the test: Cholinergic receptor muscarinic 1 (CHRM1) small molecule agonists, cell-based qHTS assay (AID 1963589). Also: nearly all actives have a fitted effect of over 35% in size. The method, boiled down:
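Homogeneous fluorescence calcium flux, agonist mode. Human M1-expressing CHO cells; compound dosed at 15 concentrations, three independent runs; signal sampled every 1 sec.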

Test [12] can be described thus: cAMP Responsive Elements (CRE) small molecule agonists, cell-based qHTS assay (AID 1963590). The method, boiled down:
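HEK 293T cells stably bearing CRE-bla were plated at 2,000 cells per well and rested 18 h. Compounds, positive controls or DMSO were added for 3 h at 37 C. LiveBLAzer B/G substrate was then loaded for 2 h at room temperature.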

A short description of test [13]: cAMP Responsive Elements (CRE) small molecule antagonists, cell-based qHTS assay (AID 1963591; active = well fitted inhibition curve with a large enough effect in the signal ratio in the repeat runs, not every such curve was filed as active; the % refers to the signal ratio). The method in brief:
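First, CRE-bla HEK293T cells settled 18 h at 37 C. Next, compound and 0.25 uM final NKH477 were applied for 3 h. Last, LiveBLAzer B/G substrate was loaded for 2 h at room temperature.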

Test [14] addresses Beta-2 adrenergic receptor (Homo sapiens) (UniProt P07550). In words: Adrenergic beta2 receptor (ADRB2) small molecule antagonists, cell-based qHTS assay (AID 1963592). Also: series mostly up to about 92 µM; nearly all actives have a fitted effect of over 50% in size. The method in brief:
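Assay format: CHO-ADRB2 cells, 18-20hr seeding at 37C/5% CO2, then compound plus 1nM isoproterenol agonist mix for 0.5hr RT. Homogeneous time-resolved fluorescence cAMP detection after 1hr, expressed as 665/615 nm ratio.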

Test [15] addresses D(2) dopamine receptor (Homo sapiens) (UniProt P14416). In words: Dopamine D2 receptor (DRD2) small molecule agonists, cell-based qHTS assay (AID 1963594). Also: nearly all actives have a fitted effect of over 35% in size. The method, boiled down: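 HEK293 cells stably expressing DRD2 were cultured 24 h at 37 C, then given Ro20-1724 (0.1 mM final) and compounds for 10 min at room temperature. NKH477 (200nM) was then added for 30 min. cAMP was read by HTRF.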

The target is the same in test [16]. Nature of the test: Dopamine D2 receptor (DRD2) small molecule antagonists, cell-based qHTS assay (AID 1963595; active = well fitted inhibition curve with a large enough effect in the signal ratio in the repeat runs, with a control signal flat; the % refers to the signal ratio). The method, boiled down:
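DRD2-HEK293; 0.1 mM Ro20-1724; cpd 10 min RT; NKH477 200 nM + quinpirole 12 nM, 30 min RT; HTRF cAMP (cAMP-d2/anti-cAMP cryptate), 665/620 nm ratio after 1 h.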

For test [17], the target named is Gonadotropin-releasing hormone receptor (Homo sapiens) (UniProt P30968). In words: Human gonadotropin-releasing hormone receptor (GnRHR) small molecule agonists, calcium flux assay in GnRHR-HEK293 cells (AID 1920063). Also: nearly all actives have a fitted effect of over 35% in size. The method in brief: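 Compounds dissolved in DMSO are pin-transferred onto dye-loaded GnRHR-HEK293 cells, which were seeded 18 h before at 37 C/5% CO2. Calcium signal is read as fluorescence intensity at 1 s intervals for 3 min.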

Test [18] is described as follows: G protein-coupled receptor (GPCR) small molecule agonists, calcium flux assay: HEK293 wild type cell line counter screen (AID 1920065). The method in brief: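 Tox21 10K compounds, 15 concentrations each in triplicate, pin-transferred in DMSO onto dye-loaded cells; kinetic read at 480/540 nm for 3 min, 1 s intervals.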
Test [19] in a line: p53 small molecule agonists, cell-based qHTS assay with human liver microsomes: qHTS cell viability counter screen (AID 1963579). Also: nearly all actives have a fitted effect of over 45% in size. The method, boiled down: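 p53RE-bla cells (4,000/well) were pre-incubated 5 h at 37 C, then given compounds in DMSO plus human liver microsomes (0.5 mg/mL final) and NADPH (0.5 mg/mL final) for 16 h at 37 C. Viability was read by CellTiter-Glo luminescence.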

Test [20] can be described thus: p53 small molecule agonists, cell-based qHTS assay: qHTS cell viability counter screen (AID 1963581). Also: nearly all actives have a fitted effect of over 45% in size. The method, boiled down: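 ATP content measured by luminescence in HCT-116 p53RE-bla cells treated 16 h at 37 C, same wells as the reporter screen.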

Drawing on PubChem BioAssay (Tox21), this text covers Potency for seven compounds.

Each structure is given as a SMILES string. A number with no mark means an inactive call. Records with an inconclusive call do not appear. The source made the active and inactive calls. Unless noted, calls follow the shape of the full dose curve.

Sequence of Beta-2 adrenergic receptor (Homo sapiens) (P07550 whole entry, looked up): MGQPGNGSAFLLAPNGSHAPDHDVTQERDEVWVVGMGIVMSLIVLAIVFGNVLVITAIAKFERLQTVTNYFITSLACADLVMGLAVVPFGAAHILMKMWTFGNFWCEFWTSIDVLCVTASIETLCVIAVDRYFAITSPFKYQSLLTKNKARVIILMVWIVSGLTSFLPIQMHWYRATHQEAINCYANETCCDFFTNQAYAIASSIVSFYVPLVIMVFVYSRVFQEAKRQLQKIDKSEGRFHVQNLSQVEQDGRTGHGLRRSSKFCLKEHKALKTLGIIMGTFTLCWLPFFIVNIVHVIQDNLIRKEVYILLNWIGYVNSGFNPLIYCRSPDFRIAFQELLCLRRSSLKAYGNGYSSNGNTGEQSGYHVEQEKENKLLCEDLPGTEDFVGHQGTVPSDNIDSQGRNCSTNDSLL
Sequence of D(2) dopamine receptor (Homo sapiens) (P14416 whole entry, looked up): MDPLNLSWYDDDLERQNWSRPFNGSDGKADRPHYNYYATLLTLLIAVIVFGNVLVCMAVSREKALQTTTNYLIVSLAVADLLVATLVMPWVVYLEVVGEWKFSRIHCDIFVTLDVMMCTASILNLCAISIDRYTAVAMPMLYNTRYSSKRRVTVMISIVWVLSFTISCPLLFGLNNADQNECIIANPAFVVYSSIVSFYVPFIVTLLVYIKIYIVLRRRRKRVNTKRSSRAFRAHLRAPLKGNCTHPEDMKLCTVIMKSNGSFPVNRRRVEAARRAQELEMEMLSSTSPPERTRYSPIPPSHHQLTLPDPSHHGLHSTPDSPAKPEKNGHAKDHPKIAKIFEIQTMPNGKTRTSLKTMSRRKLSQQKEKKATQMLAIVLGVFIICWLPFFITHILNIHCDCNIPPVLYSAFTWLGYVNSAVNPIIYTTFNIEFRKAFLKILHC
Sequence of 5-hydroxytryptamine receptor 2A (Homo sapiens) (P28223 whole entry, looked up): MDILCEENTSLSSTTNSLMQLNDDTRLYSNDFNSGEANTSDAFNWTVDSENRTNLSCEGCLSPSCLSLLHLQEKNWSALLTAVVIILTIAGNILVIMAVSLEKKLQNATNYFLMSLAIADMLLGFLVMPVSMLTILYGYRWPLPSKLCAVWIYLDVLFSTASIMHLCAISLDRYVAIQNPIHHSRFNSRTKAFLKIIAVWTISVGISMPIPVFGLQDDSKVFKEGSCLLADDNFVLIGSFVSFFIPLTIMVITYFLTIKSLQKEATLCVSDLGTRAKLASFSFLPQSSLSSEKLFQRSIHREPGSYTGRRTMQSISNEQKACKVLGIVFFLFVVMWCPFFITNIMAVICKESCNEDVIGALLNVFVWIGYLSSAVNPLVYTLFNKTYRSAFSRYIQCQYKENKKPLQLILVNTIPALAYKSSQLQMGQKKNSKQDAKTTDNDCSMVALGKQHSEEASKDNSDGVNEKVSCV
Sequence of Gonadotropin-releasing hormone receptor (Homo sapiens) (P30968 whole entry, looked up): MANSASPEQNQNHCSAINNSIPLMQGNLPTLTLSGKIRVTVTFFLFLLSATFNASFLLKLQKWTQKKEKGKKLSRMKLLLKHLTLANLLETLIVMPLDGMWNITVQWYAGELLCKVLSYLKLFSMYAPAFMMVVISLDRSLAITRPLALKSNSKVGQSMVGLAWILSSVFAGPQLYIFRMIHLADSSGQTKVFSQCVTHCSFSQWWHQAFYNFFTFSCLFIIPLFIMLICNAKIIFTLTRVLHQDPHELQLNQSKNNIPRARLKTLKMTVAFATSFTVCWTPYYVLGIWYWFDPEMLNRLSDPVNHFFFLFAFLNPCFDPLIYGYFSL
Sequence of Muscarinic acetylcholine receptor M1 (Homo sapiens) (P11229 whole entry, looked up): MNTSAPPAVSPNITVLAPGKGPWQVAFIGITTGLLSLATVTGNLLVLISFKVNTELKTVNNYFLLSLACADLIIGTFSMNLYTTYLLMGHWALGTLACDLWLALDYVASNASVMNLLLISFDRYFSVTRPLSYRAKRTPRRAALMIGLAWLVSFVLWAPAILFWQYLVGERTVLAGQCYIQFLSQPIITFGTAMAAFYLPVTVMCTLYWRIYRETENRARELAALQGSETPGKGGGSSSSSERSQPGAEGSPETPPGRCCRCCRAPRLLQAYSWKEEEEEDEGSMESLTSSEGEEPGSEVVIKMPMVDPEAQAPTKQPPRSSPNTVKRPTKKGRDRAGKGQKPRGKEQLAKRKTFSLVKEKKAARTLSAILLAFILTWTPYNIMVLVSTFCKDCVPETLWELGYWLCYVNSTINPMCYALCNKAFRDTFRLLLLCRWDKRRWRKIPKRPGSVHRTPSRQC
Sequence of KiSS-1 receptor (Homo sapiens) (Q969F8 whole entry, looked up): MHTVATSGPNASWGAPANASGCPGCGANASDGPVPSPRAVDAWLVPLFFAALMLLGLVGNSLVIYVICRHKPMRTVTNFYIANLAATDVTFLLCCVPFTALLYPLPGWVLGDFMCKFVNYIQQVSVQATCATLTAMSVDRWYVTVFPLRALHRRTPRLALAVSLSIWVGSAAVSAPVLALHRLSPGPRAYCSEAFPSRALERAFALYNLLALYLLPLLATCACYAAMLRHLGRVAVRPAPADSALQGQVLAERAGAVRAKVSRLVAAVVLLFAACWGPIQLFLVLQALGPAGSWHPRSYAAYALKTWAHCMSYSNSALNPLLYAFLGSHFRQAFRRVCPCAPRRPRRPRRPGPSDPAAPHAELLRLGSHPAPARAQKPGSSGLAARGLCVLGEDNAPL

Take `N#CNC#N`: the Potency result in test [1], in test [2], in [3], in [4], in test [5] and in test [6] was “inactive” throughout. Further, the Potency result in test [7], in test [8], in test [9], in test [10], in [11] and in test [12] was “inactive” in each case. The Potency entry in test [13], in test [14], in test [15] and in test [16] was “inactive” throughout.

As for `CC(Cl)CN(C)C` (stereo unspecified), the Potency result in test [1], in test [17], in test [3], in [18], in test [4] and in test [5] was “inactive” in each case. Besides, the Potency result in test [19], in test [6], in test [20], in test [7], in test [8] and in test [9] was “inactive” throughout. In addition, the Potency result in [10], in [11], in [12], in [13], in test [15] and in test [16] was “inactive” each time.

For `c1ccc(OCC2CO2)cc1` (stereo unspecified), the Potency entry in test [1], in test [17], in test [3], in [18], in [4] and in test [5] was “inactive” each time. The Potency result in test [19], in [6], in test [20], in test [7], in test [8] and in test [9] was “inactive” throughout. Also, the Potency result in test [10], in [11], in test [12], in [13], in test [14] and in test [15] was “inactive” each time. The Potency entry in [16] is “inactive”.

For the compound `Clc1cc(C(Cl)(Cl)Cl)cnc1Cl`, the Potency result in test [1], in test [17], in [3], in [18], in test [4] and in test [5] was “inactive” each time. Further, the Potency entry in [19], in test [6], in test [20], in [7], in test [8] and in test [9] was “inactive” throughout. For the same compound, the Potency entry in test [10], in test [11], in test [12], in [14], in test [15] and in test [16] was “inactive” each time.

As for `O=C=Nc1ccc(Cl)cc1`, the Potency result in test [1], in [3], in [4], in [5], in [6] and in test [7] was “inactive” each time. Besides, the Potency result in test [8], in test [9], in test [12], in test [13], in test [14] and in test [15] was “inactive” each time. Also, the Potency entry in test [16] was “inactive”. The Potency in [2] is 68.6 µM (active).

For `CCCN(CC)CC1COC2(CCC(C(C)(C)C)CC2)O1` (stereo unspecified), the Potency entry in test [1], in [17], in [3], in test [18], in test [4] and in test [5] was “inactive” each time. Besides, the Potency result in [19], in [6], in [20], in test [7], in [10] and in test [11] was “inactive” each time. In addition, the Potency entry in test [12], in test [13], in [14], in [15] and in [16] was “inactive” in each case. Also, the Potency was 10.6 µM (active) in test [8] and 43.6 µM (active) in test [9].

Consider `CCc1cccc(C)c1N(C(=O)CCl)[C@@H](C)COC`, for which the Potency entry in test [1], in [17], in [3], in test [18], in test [4] and in [5] was “inactive” throughout. Moreover, the Potency result in test [19], in test [6], in test [20], in [7], in test [8] and in test [9] was “inactive” in each case. Besides, the Potency entry in test [10], in test [12], in test [14], in test [15] and in [16] was “inactive” in each case.
